Data: PubChem BioAssay AID1159580 (chemical genetic matrix, 2015)
Screen size: about 5,500 compounds; about 2,000 (36%) were called active. Not shown: some 18% with an inconclusive outcome. No stated cut-off is given here; in the data, active means normalized growth mostly below about 0.91 (no sharp cut-off); inconclusive means no clear call, values can overlap the other calls; inactive means mostly above about 0.92. Some of the results follow.

Assay: chemical genetic growth profiling, strain panel (AID 1159580);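 further: tested at 20 µM; growth read once vehicle control cultures reached saturation at 30 °C; 1 = growth at the plate median or of vehicle wells; lower values mean less growth of the strain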
Details: S. cerevisiae deletion strains, growth OD

Measured: normalized growth

COc1ccc(-c2oc3cc(OC)c(OC)c(OC)c3c(=O)c2OC)cc1
inactive: locus YAL021C, strain ccr4, active compounds read low 0.993 | locus YAL030W, strain snc1, active compounds read low 0.979 | locus YBR023C, strain chs3, active compounds read low 0.919 | locus YBR171W, strain sec66, active compounds read low 0.978 | locus YBR231C, strain swc5, active compounds read low 0.93 | locus YBR279W, strain paf1, active compounds read low 0.982 | locus YCL011C, strain gbp2, active compounds read low 0.955 | locus YCL016C, strain dcc1, active compounds read low 0.948 | locus YCL061C, strain MRC1, active compounds read low 0.964 | locus YCL069W, strain vba3, active compounds read low 0.993 | locus YCR088W, strain abp1, active compounds read low 0.991 | locus YDL005C, strain med2, active compounds read low 0.982 | locus YDL040C, strain nat1, active compounds read low 0.984 | locus YDR001C, strain nth1, active compounds read low 0.982 | locus YDR069C, strain doa4, active compounds read low 0.987 | locus YDR159W, strain sac3, active compounds read low 0.982 | locus YDR195W, strain ref2 1.04 | locus YDR297W, strain sur2, active compounds read low 0.976 | locus YDR334W, strain swr1, active compounds read low 0.98 | locus YDR335W, strain msn5, active compounds read low 0.985 | locus YEL003W, strain gim4, active compounds read low 0.977 | locus YEL037C, strain rad23, active compounds read low 0.982 | locus YEL061C, strain CIN8 (second series), active compounds read low 0.98 | locus YER015W, strain faa2, active compounds read low 0.981 | locus YER016W, strain bim1, active compounds read low 0.988 | locus YER111C, strain swi4, active compounds read low 0.983 | locus YFR010W, strain ubp6, active compounds read low 0.981 | locus YGL167C, strain pmr1, active compounds read low 0.976 | locus YGL173C, strain kem1, active compounds read low 0.97 | locus YGL227W, strain vid30, active compounds read low 0.987 | locus YGL240W, strain doc1, active compounds read low 0.959 | locus YHR013C, strain ard1, active compounds read low 0.87 | locus YHR027C, strain rpn1, active compounds read low 0.983 | locus YHR030C, strain SLT2, active compounds read low 1.02 | locus YHR079C, strain IRE1, active compounds read low 1.02 | locus YJL092W, strain hpr5, active compounds read low 0.984 | locus YJL095W, strain BCK1 (second series), active compounds read low 0.972 | locus YJL095W, strain BCK1, active compounds read low 0.959 | locus YJL115W, strain asf1, active compounds read low 0.997 | locus YJL129C, strain trk1, active compounds read low 0.907 | locus YJL154C, strain vps35, active compounds read low 0.994 | locus YJL164C, strain tpk1, active compounds read low 0.928 | locus YJL166W, strain qcr8, active compounds read low 0.934 | locus YJL187C, strain SWE1, active compounds read low 0.98 | locus YJR066W, strain TOR1, active compounds read low 0.967 | locus YKL160W, strain elf1, active compounds read low 0.945 | locus YKR026C, strain gcn3, active compounds read low 0.978 | locus YKR091W, strain srl3, active compounds read low 0.99 | locus YLL001W, strain dnm1, active compounds read low 0.953 | locus YLL026W, active compounds read low 0.983 | locus YLL041C, strain sdh2, active compounds read low 0.985 | locus YLR027C, strain aat2, active compounds read low 0.96 | locus YLR113W, strain HOG1, active compounds read low 0.887 | locus YLR258W, strain gsy2, active compounds read low 0.967 | locus YLR342W, strain FKS1, active compounds read low 0.989 | locus YLR357W, strain rsc2, active compounds read low 0.896 | locus YLR370C, strain arc18, active compounds read low 0.969 | locus YLR384C, strain iki3, active compounds read low 0.974 | locus YML120C, strain ndi1, active compounds read low 0.966 | locus YMR058W, strain fet3, active compounds read low 0.959 | locus YMR125W, strain sto1, active compounds read low 0.96 | locus YMR129W, active compounds read low 0.992 | locus YMR205C, strain PFK2, active compounds read low 0.926 | locus YMR231W, strain pep5, active compounds read low 1 | locus YNL183C, strain NPR1, active compounds read low 0.928 | locus YNL209W, strain ssb2, active compounds read low 0.989 | locus YNL248C, strain rpa49, active compounds read low 0.984 | locus YNL322C, strain KRE1 (second series), active compounds read low 0.98 | locus YNR049C, strain mso1, active compounds read low 0.991 | locus YOR001W, strain rrp6, active compounds read low 0.978 | locus YOR070C, strain gyp1, active compounds read low 0.978 | locus YOR080W, strain dia2, active compounds read low 0.991 | locus YOR083W, strain WHI5, active compounds read low 0.915 | locus YOR106W, strain vam3, active compounds read low 0.942 | locus YOR231W, strain MKK1, active compounds read low 1.02 | locus YOR265W, strain rbl2, active compounds read low 0.968 | locus YOR270C, strain vph1, active compounds read low 0.785 | locus YOR290C, strain snf2, active compounds read low 0.88 | locus YPL051W, strain arl3, active compounds read low 0.927 | locus YPL078C, strain atp4, active compounds read low 0.93 | locus YPL106C, strain sse1, active compounds read low 0.944 | locus YPL240C, strain hsp82, active compounds read low 0.969 | locus YPL256C, strain CLN2, active compounds read low 1.04
active: locus YAL026C, strain drs2, active compounds read low 0.881 | locus YBL061C, strain skt5, active compounds read low 0.911 | locus YBR009C, strain hhf1, active compounds read low 0.899 | locus YDR137W, strain rgp1, active compounds read low 0.797 | locus YDR392W, strain spt3, active compounds read low 0.421 | locus YER155C, strain BEM2 (second series), active compounds read low 0.84 | locus YGL253W, strain hxk2, active compounds read low 0.89 | locus YHR142W, strain chs7, active compounds read low 0.718 | locus YLR221C, strain rsa3, active compounds read low 0.907 | locus YLR262C, strain YPT6 (second series), active compounds read low 0.795 | locus YLR320W, strain mms22, active compounds read low 0.815 | locus YNL071W, strain lat1, active compounds read low 0.734
